This is an account of results in PMC4336329 (PLoS ONE, 2015).

Molecules are shown by their SMILES. Out of some 310,000 compounds screened, about 14,000 (4.5%) showed an effect of 50% or more. The effect is printed as a negative number. The entries come from a sample that favours strong results as a whole.
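Further: peak tail current of the secondary pulse compared with the same well before compound.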

The experiment deals with human ether-à-go-go-related gene (hERG) potassium channel (human, UniProt Q12809). As to the kind of experiment: primary screen, population patch clamp on CHO cells stably expressing hERG; higher = less effect of the substance.
human ether-à-go-go-related gene (hERG) potassium channel, sequence (Q12809 whole entry, looked up): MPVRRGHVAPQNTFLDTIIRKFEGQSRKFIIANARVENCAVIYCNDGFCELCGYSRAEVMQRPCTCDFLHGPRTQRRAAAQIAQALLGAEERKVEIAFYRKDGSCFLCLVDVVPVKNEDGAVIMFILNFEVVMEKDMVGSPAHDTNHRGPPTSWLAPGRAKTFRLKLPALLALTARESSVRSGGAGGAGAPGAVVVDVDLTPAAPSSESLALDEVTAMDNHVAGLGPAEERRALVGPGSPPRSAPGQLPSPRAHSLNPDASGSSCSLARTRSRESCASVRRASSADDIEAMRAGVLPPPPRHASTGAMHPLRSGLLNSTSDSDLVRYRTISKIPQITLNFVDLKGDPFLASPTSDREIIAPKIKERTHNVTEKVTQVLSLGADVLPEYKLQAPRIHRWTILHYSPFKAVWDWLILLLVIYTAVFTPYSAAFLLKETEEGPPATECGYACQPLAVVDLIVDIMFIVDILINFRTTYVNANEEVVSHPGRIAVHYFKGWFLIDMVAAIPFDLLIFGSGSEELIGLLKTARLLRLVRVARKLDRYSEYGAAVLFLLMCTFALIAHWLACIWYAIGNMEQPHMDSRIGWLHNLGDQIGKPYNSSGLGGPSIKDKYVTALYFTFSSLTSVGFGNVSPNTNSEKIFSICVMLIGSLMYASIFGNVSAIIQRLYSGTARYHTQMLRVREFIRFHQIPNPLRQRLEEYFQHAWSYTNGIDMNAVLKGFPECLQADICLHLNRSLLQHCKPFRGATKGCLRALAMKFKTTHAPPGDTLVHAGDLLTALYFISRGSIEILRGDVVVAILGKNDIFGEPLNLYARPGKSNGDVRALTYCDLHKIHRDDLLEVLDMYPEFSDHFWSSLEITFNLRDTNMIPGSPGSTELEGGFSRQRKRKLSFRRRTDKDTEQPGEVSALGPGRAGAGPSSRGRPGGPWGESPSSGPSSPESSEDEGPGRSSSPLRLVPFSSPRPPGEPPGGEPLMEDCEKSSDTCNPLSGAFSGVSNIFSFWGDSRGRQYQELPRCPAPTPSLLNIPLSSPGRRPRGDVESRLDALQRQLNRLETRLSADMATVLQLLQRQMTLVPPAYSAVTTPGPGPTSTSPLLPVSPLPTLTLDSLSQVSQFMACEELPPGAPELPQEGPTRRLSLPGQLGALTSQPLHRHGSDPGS
With `CNc1nc(NCCOC23CC4CC(CC(C4)C2)C3)nc(OCC(F)(F)F)n1`, the “hERG current change (%, negative = inhibition) at 10uM” value is 8.55%.

On to `CC(=O)Nc1ccc(S(=O)(=O)NC2=NCN(C)CN2)cc1`, for which the “hERG current change (%, negative = inhibition) at 10uM” value worked out at 2.76%.

With `CCC1CCCCN1S(=O)(=O)c1ccc(C(=O)N(CCCN(C)C)c2nc3cc4c(cc3s2)OCO4)cc1.Cl` (centres unmarked), the “hERG current change (%, negative = inhibition) at 10uM” value is recorded as -56%.

Take `COC(=O)c1ccc(COc2ccc3ccc(=O)oc3c2)o1`: the “hERG current change (%, negative = inhibition) at 10uM” value is recorded as 8.66%.

Turning to `COc1ccc(Nc2c3c(nc4ccc(C)cc24)CCC3)cc1.Cl`, the “hERG current change (%, negative = inhibition) at 10uM” value was -78.3%.

For `COc1ccc2c(c1)OC[C@H]1[C@H]2N2C(=O)CN(CC3CCCO3)C(=O)[C@@]2(C)[C@H]1c1ccccc1` (some centres unmarked), the “hERG current change (%, negative = inhibition) at 10uM” value is listed as -1.62%.

Regarding `Cc1nn(C)c(C)c1S(=O)(=O)N(CC(=O)NCc1ccco1)c1ccc(C(C)C)cc1`, the “hERG current change (%, negative = inhibition) at 10uM” value is 16.6%.

On to `CCOc1ccc(S(=O)(=O)N2CCOCC2)cc1NC(=O)CSCc1c(C)noc1C`, for which the “hERG current change (%, negative = inhibition) at 10uM” value is given as -17.3%.

For `COc1ccc(C(CNc2nc(-c3cccnc3)nc3ccccc23)N(C)C)cc1` (centres unmarked), the “hERG current change (%, negative = inhibition) at 10uM” value is -59.2%.

As for `Cl.OC(CN1CCCCC1)Cn1c(C(F)(F)F)nc2ccccc21` (centres unmarked), the “hERG current change (%, negative = inhibition) at 10uM” value was 4.06%.

As for `CN1CCN(Cc2nc3cc(NC(=O)COc4ccc([N+](=O)[O-])cc4)ccc3n2C)CC1`, the “hERG current change (%, negative = inhibition) at 10uM” value is 9.29%.

Consider `Cn1c(=O)c2c(nc(SCC(=O)O)n2Cc2cc3c(cc2Cl)OCO3)n(C)c1=O`, for which the “hERG current change (%, negative = inhibition) at 10uM” value stood at 6.88%.

As for `CCN(CC(=O)Nc1cc(C)nn1-c1nc(C)cc(C)n1)Cc1ccccc1`, the “hERG current change (%, negative = inhibition) at 10uM” value is on record as -42.8%.

Turning to `O=C(Nc1sc2c(c1C(=O)O)CCCC2)c1ccccc1Cl`, the “hERG current change (%, negative = inhibition) at 10uM” value is recorded as 11.9%.

As for `COc1ccc(-n2c(CN3CCOCC3)nc3ccc([N+](=O)[O-])cc3c2=O)c(OC)c1`, the “hERG current change (%, negative = inhibition) at 10uM” value was -3.17%.

Turning to `O=C(O)c1ccccc1-c1ccccc1C(=O)NCc1ccccc1Cl`, the “hERG current change (%, negative = inhibition) at 10uM” value was determined as -37.6%.

As to `O=C(C1CCCN(c2ncnc3c2nc2n3CCCCC2)C1)N1CCCCC1` (centres unmarked), the “hERG current change (%, negative = inhibition) at 10uM” value is reported as -18.2%.

With `CCOc1ccc(-c2nc(CN3CCCC(C(=O)N4CCOCC4)C3)c(C)o2)cc1` (centres unmarked), the “hERG current change (%, negative = inhibition) at 10uM” value is listed as -26.5%.

For `CCN(CC)S(=O)(=O)c1cccc(-c2nnc(SCC#N)n2Cc2ccccc2)c1`, the “hERG current change (%, negative = inhibition) at 10uM” value was found to be -25.5%.

With `c1ccc2c(c1)[nH]c1c(N3CCSCC3)ncnc12`, the “hERG current change (%, negative = inhibition) at 10uM” value is given as -4.82%.

For the compound `CC[N+](C)(C)CCN(Cc1ccc(Cl)cc1)c1ccccn1.[Br-]`, the “hERG current change (%, negative = inhibition) at 10uM” value is reported as -68.6%.

As to `O=C(c1cccc([N+](=O)[O-])c1)c1ccc2c(c1)C(=O)NC2=O`, the “hERG current change (%, negative = inhibition) at 10uM” value is recorded as -11.5%.

For `O=C(Nc1ccccc1)Nc1cc(S(=O)(=O)N2CCOCC2)ccc1N1CCCC1`, the “hERG current change (%, negative = inhibition) at 10uM” value is -71%.

Take `CCOC(=O)C(NC(=O)Nc1ccc(C(N)=O)cc1)(c1ccccc1)C(F)(F)F` (centres unmarked): the “hERG current change (%, negative = inhibition) at 10uM” value stood at -14.6%.

Take `Cc1ccc(N2CC(C(=O)N3CCCCC3)CC2=O)cc1C` (centres unmarked): the “hERG current change (%, negative = inhibition) at 10uM” value is given as -21.2%.

Consider `COc1ccc(CCNC(=O)/C(C#N)=C/c2ccc(OCC(=O)NCC3CCCO3)cc2)cc1OC` (centres unmarked), for which the “hERG current change (%, negative = inhibition) at 10uM” value is listed as 11.7%.

Consider `CCOC(=O)N1CCC(N(CCN(C)C)C(=S)Nc2cccc(C)c2)CC1`, for which the “hERG current change (%, negative = inhibition) at 10uM” value is recorded as 4.81%.

Take `CCn1c(CC(=O)Nc2ccccc2F)nnc1SCC(=O)Nc1nnc(C)s1`: the “hERG current change (%, negative = inhibition) at 10uM” value turned out to be -22.2%.

As for `O=[N+]([O-])/C(C(Cl)=C(Cl)Cl)=C(/Sc1ccccc1)N1CCCCC1`, the “hERG current change (%, negative = inhibition) at 10uM” value is reported as 4.71%.

For the compound `Cc1cc(C(=O)CSc2cccc[n+]2[O-])c(C)n1-c1ccc(OC(F)F)cc1`, the “hERG current change (%, negative = inhibition) at 10uM” value is -61.9%.

Regarding `CCOCCCn1c(=N)c(S(=O)(=O)c2ccc(C)cc2)cc2c(=O)n3cc(C)ccc3nc21`, the “hERG current change (%, negative = inhibition) at 10uM” value is 11.6%.

Turning to `Cl.O=C(CCN1CCN(C/C=C/c2ccccc2)CC1)Nc1ccccc1Cl`, the “hERG current change (%, negative = inhibition) at 10uM” value is recorded as -76.4%.

For the compound `O=C(O)COc1ccc(/C=C2/SC(=S)N(Cc3ccccc3)C2=O)cc1`, the “hERG current change (%, negative = inhibition) at 10uM” value amounted to 17.3%.

For the compound `CCOC(=O)N1CCN(c2c(NCc3ccc(Cl)cc3)c(=O)c2=O)CC1`, the “hERG current change (%, negative = inhibition) at 10uM” value is on record as -17%.

For `CSc1ccc(Cl)c(C(=O)N(C)CC(=O)Nc2ccc(N3CCOCC3)cc2)c1`, the “hERG current change (%, negative = inhibition) at 10uM” value was -0.854%.

For the compound `COCCNC(=S)N1CCC(c2nc(-c3ccc(N(C)C)cc3)no2)CC1`, the “hERG current change (%, negative = inhibition) at 10uM” value was -12.9%.

Turning to `CC(C)=C1C2CCC1C1C(=O)N(c3nccs3)C(=O)C21` (centres unmarked), the “hERG current change (%, negative = inhibition) at 10uM” value was found to be 33%.

On to `Cl.O=C(C(c1ccccc1)c1ccccc1)N1CCN(CC(O)COc2ccccc2)CC1` (centres unmarked), for which the “hERG current change (%, negative = inhibition) at 10uM” value is on record as -13.7%.

Turning to `COc1ccccc1CNC(=O)CN1CCC(NC(=O)c2ccccc2F)CC1.Cl`, the “hERG current change (%, negative = inhibition) at 10uM” value is reported as -14.5%.

Turning to `O=C(N/N=C/c1c(Cl)cccc1Cl)c1cccc(F)c1`, the “hERG current change (%, negative = inhibition) at 10uM” value is on record as 3.24%.

Take `COc1ccc(CNC(=O)C[C@H]2C(=O)N(CCc3ccccc3)C[C@@H]2Cc2ccccc2)cc1`: the “hERG current change (%, negative = inhibition) at 10uM” value was -53%.

For the compound `CCS(=O)(=O)Nc1cccc(C2=NN(S(C)(=O)=O)C(c3ccccc3)C2)c1` (centres unmarked), the “hERG current change (%, negative = inhibition) at 10uM” value is -14.6%.

Consider `Nc1cc([N+](=O)[O-])ccc1O`, for which the “hERG current change (%, negative = inhibition) at 10uM” value is on record as 6.95%.

For `CCOc1ccc(NC(=O)c2ccccc2CO)cc1`, the “hERG current change (%, negative = inhibition) at 10uM” value was 16.2%.
